From PubChem BioAssay AID1159580 (chemical genetic matrix, 2015)
Several values for one entry are separate records, joined by “and”; a condition that tells them apart may be missing. Identical values can stand only once. Among all 5,500 compounds or so, about 2,000 (36%) were called active. Inconclusive results (about 18%) are left out. No stated cut-off is given here; in the data, active means normalized growth mostly below about 0.91 (no sharp cut-off); inconclusive means no clear call, values can overlap the other calls; inactive means mostly above about 0.92. The list shows a part of the results.

Experiment: chemical genetic growth profiling, strain panel (AID 1159580);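 further: tested at 20 µM; growth read once vehicle control cultures reached saturation at 30 °C; 1 = growth at the plate median or of vehicle wells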
Settings: S. cerevisiae deletion strains, growth OD

Measured: normalized growth

COc1cc(C)c2c(=O)cc(-c3ccccc3)oc2c1
inactive: locus YAL021C, strain ccr4, stronger effect = lower value 0.983 | locus YAL026C, strain drs2, stronger effect = lower value 0.922 | locus YBR009C, strain hhf1, stronger effect = lower value 0.946 | locus YBR021W, strain FUR4, stronger effect = lower value 0.921 | locus YBR171W, strain sec66, stronger effect = lower value 0.911 | locus YBR229C, strain ROT2, stronger effect = lower value 0.984 | locus YBR231C, strain swc5, stronger effect = lower value 0.925 | locus YBR279W, strain paf1, stronger effect = lower value 0.942 | locus YCL016C, strain dcc1, stronger effect = lower value 0.93 | locus YCL029C, strain bik1, stronger effect = lower value 0.968 | locus YCL061C, strain MRC1, stronger effect = lower value 0.927 | locus YCL069W, strain vba3, stronger effect = lower value 0.939 | locus YDL005C, strain med2, stronger effect = lower value 0.956 | locus YDL035C, strain GPR1, stronger effect = lower value 1.01 | locus YDL074C, strain BRE1, stronger effect = lower value 0.896 | locus YDL101C, strain DUN1, stronger effect = lower value 0.948 | locus YDL134C, strain PPH21, stronger effect = lower value 0.998 | locus YDL185W, strain tfp1, stronger effect = lower value 0.979 | locus YDL192W, strain arf1, stronger effect = lower value 0.966 | locus YDR001C, strain nth1, stronger effect = lower value 0.938 | locus YDR069C, strain doa4, stronger effect = lower value 0.941 | locus YDR101C, strain arx1, stronger effect = lower value 0.989 | locus YDR150W, strain NUM1, stronger effect = lower value 1.02 | locus YDR159W, strain sac3, stronger effect = lower value 0.9 | locus YDR162C, strain NBP2, stronger effect = lower value 0.996 | locus YDR195W, strain ref2 1 | locus YDR297W, strain sur2, stronger effect = lower value 0.927 | locus YDR318W, strain mcm21, stronger effect = lower value 0.968 | locus YDR334W, strain swr1, stronger effect = lower value 0.938 | locus YDR335W, strain msn5, stronger effect = lower value 0.942 | locus YDR388W, stronger effect = lower value 0.967 | locus YDR502C, strain sam2, stronger effect = lower value 0.977 | locus YEL037C, strain rad23, stronger effect = lower value 0.942 | locus YEL061C, strain CIN8 (second series), stronger effect = lower value 0.926 | locus YEL061C, strain CIN8, stronger effect = lower value 0.985 | locus YER015W, strain faa2, stronger effect = lower value 0.945 | locus YER016W, strain bim1, stronger effect = lower value 0.935 | locus YER110C, stronger effect = lower value 0.963 | locus YER111C, strain swi4, stronger effect = lower value 0.96 | locus YER155C, strain BEM2, stronger effect = lower value 0.973 | locus YER167W, strain BCK2, stronger effect = lower value 0.994 | locus YFR010W, strain ubp6, stronger effect = lower value 0.933 | locus YGL078C, strain dbp3, stronger effect = lower value 0.972 | locus YGL086W, strain mad1, stronger effect = lower value 0.973 | locus YGL173C, strain kem1, stronger effect = lower value 0.935 | locus YGL227W, strain vid30, stronger effect = lower value 0.924 | locus YGL248W, strain PDE1, stronger effect = lower value 0.955 | locus YGR078C, strain PAC10, stronger effect = lower value 0.955 | locus YGR135W, strain pre9, stronger effect = lower value 0.98 | locus YGR252W, strain gcn5, stronger effect = lower value 0.96 | locus YHR013C, strain ard1, stronger effect = lower value 0.904 | locus YHR027C, strain rpn1, stronger effect = lower value 0.94 | locus YHR030C, strain SLT2, stronger effect = lower value 0.995 and 0.867 | locus YHR079C, strain IRE1 (second series), stronger effect = lower value 0.974 | locus YHR079C, strain IRE1, stronger effect = lower value 0.868 | locus YHR094C, strain hxt1, stronger effect = lower value 0.965 | locus YHR129C, strain ARP1, stronger effect = lower value 0.976 | locus YHR200W, strain rpn10, stronger effect = lower value 0.963 | locus YIL066C, strain RNR3, stronger effect = lower value 0.996 | locus YIL073C, strain SPO22, stronger effect = lower value 0.949 | locus YIL125W, strain kgd1, stronger effect = lower value 0.964 | locus YIR030C, strain dcg1, stronger effect = lower value 0.958 | locus YJL092W, strain hpr5, stronger effect = lower value 0.923 | locus YJL115W, strain asf1, stronger effect = lower value 0.955 | locus YJL134W, strain LCB3, stronger effect = lower value 0.987 | locus YJL154C, strain vps35, stronger effect = lower value 0.942 | locus YJL168C, strain set2, stronger effect = lower value 0.969
active: locus YAL030W, strain snc1, stronger effect = lower value 0.928 | locus YBL061C, strain skt5, stronger effect = lower value 0.915 | locus YBR023C, strain chs3, stronger effect = lower value 0.913 | locus YCL011C, strain gbp2, stronger effect = lower value 0.891 | locus YCR088W, strain abp1, stronger effect = lower value 0.92 | locus YDL040C, strain nat1, stronger effect = lower value 0.93 | locus YDR137W, strain rgp1, stronger effect = lower value 0.762 | locus YDR392W, strain spt3, stronger effect = lower value 0.47 | locus YEL003W, strain gim4, stronger effect = lower value 0.893 | locus YER155C, strain BEM2 (second series), stronger effect = lower value 0.505 | locus YGL167C, strain pmr1, stronger effect = lower value 0.913 | locus YGL240W, strain doc1, stronger effect = lower value 0.856 | locus YGL253W, strain hxk2, stronger effect = lower value 0.909 | locus YHR142W, strain chs7, stronger effect = lower value 0.73 | locus YJL095W, strain BCK1 (second series), stronger effect = lower value 0.919 | locus YJL129C, strain trk1, stronger effect = lower value 0.833 | locus YJL164C, strain tpk1, stronger effect = lower value 0.909 | locus YJL166W, strain qcr8, stronger effect = lower value 0.893
0.914 (inactive) and 0.876 (active): locus YJL095W, strain BCK1, stronger effect = lower value
